Reference: PubChem BioAssay (EPA / NIEHS)
Several values for one entry are separate records, joined by “and”; a condition that tells them apart may be missing. Equal entries are not always repeated. Records with an inconclusive call do not appear. The source holds several records for some structures; these can differ, active in one and inactive in another. Activity calls are given as the source filed them. The calls were made as follows, unless noted: active = hit-call score of the fitted dose curve at least 0.9, where 1 is the maximum; inconclusive = response in the unintended direction; inactive = score below 0.9.

Tests used:
[1] = ATG_TCF_b_cat_CIS: Attagene CIS-FACTORIAL HepG2 Assay for human T-Cell-Factor with beta-catenin (TCF/b-cat) (AID 2282965; active = hit-call score of the fitted dose curve at least 0.9, where 1 is the maximum; inactive = score below 0.9); conditions: HepG2 TCF/beta-catenin cis-reporter transcription, actives raise or lower the signal
Procedure, shortened: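 HepG2 cells transiently transfected with multiple cis-promoter-regulated reporter transcription units, so endogenous transcription factor activity is measured. Reporter mRNA read 24 hours after dosing by RT-PCR, fluorescent labelling and capillary electrophoresis; bidirectional fitting against DMSO.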

[2] = ATG_TAL_CIS: Attagene CIS-FACTORIAL HepG2 Assay for human TAL Basal Promoter (AID 2282966; active = hit-call score of the fitted dose curve at least 0.9, where 1 is the maximum; inactive = score below 0.9;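 also: background control endpoint measuring basal TAL promoter reporter mRNA not a specific factor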); conditions: HepG2 Attagene cis-factorial TAL promoter reporter; actives raise or lower the signal
Procedure, shortened: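 Fluorescence of labelled reporter cDNA fragments, resolved by capillary electrophoresis, gave the readout. Human HepG2 liver cells carried transiently transfected cis-element reporter units and were treated for 24 hours; activity was fitted bidirectionally against DMSO.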

[3] = ATG_TGFb_CIS: Attagene CIS-FACTORIAL HepG2 Assay for human Transforming Growth Factor (TGF) (AID 2282967; active = hit-call score of the fitted dose curve at least 0.9, where 1 is the maximum; inactive = score below 0.9); conditions: HepG2 Attagene CIS TGFb reporter, mRNA transcription; actives raise or lower the signal
Procedure, shortened: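 After a 24-hour incubation with compound, transfected HepG2 cells were lysed for RNA; reporter cDNA was amplified, fluorescently end-labeled and separated by CE. DMSO served as baseline for bidirectional fits.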

[4] = ATG_VDRE_CIS: Attagene CIS-FACTORIAL HepG2 Assay for human Vitamin D Receptor Element (VDRE) (AID 2282968; active = hit-call score of the fitted dose curve at least 0.9, where 1 is the maximum; inactive = score below 0.9); conditions: HepG2 VDRE cis-reporter transcription, actives raise or lower the signal
Procedure, shortened: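 HepG2 cells transiently transfected with cis-element reporter units, dosed 24 h; reporter mRNA measured by RT-PCR, 6-FAM labeling, HpaI digestion and capillary electrophoresis. Activity fitted bidirectionally against DMSO baseline.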

[5] = target: Nuclear receptor subfamily 1 group I member 3 (Homo sapiens) (UniProt Q14994); experiment: ATG_CAR_TRANS: Attagene TRANS-FACTORIAL HepG2 Assay for human Constitutive Androstane Receptor (CAR) (AID 2282969); conditions: HepG2 Attagene TRANS-FACTORIAL CAR reporter;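 also: activators raise reporter mRNA above DMSO so AC50 marks induction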
Procedure, shortened: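 HepG2 cells transiently transfected with multiplexed GAL4-UAS reporter units expressing chimeric NR-Gal4 proteins; compound exposure 24 h. Reporter mRNA measured by RT-PCR, 6-FAM labelling, HpaI digestion and capillary electrophoresis; gain-of-signal fitted against DMSO baseline.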

[6] = target: Estrogen receptor (Homo sapiens) (UniProt P03372); experiment: ATG_ERa_TRANS: Attagene TRANS-FACTORIAL HepG2 Assay for human Estrogen Receptor alpha (ERa) (AID 2282970); conditions: HepG2 Attagene TRANS ERa GAL4 reporter, mRNA
Procedure, shortened: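 Human liver HepG2, transient transfection of multiple GAL4-UAS reporter units; TRANS format (exogenous NR-Gal4 chimera). 24 h dosing. Readout: reporter mRNA, RT-PCR, 6-FAM primer extension, HpaI digest, capillary electrophoresis. Positive direction vs DMSO.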

[7] = target: X-box-binding protein 1 (Homo sapiens) (UniProt P17861); experiment: ATG_Xbp1_CIS: Attagene CIS-FACTORIAL HepG2 Assay for human X-box Binding Protein 1 (XBP1) (AID 2282972; active = hit-call score of the fitted dose curve at least 0.9, where 1 is the maximum; inactive = score below 0.9); conditions: HepG2 XBP1 cis-element reporter, Attagene multiplex; actives raise or lower the signal
Procedure, shortened: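 After a 24-hour chemical exposure of HepG2 cells carrying cis-regulated reporters, reporter mRNA levels are assessed. Quantification uses RT-PCR, 6-FAM labelling and capillary electrophoresis. Gain- or loss-of-signal is fitted against DMSO.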

[8] = ATG_M_19_TRANS: Attagene TRANS-FACTORIAL HepG2 Assay for M19 Transcription Factor (Internal Marker) (AID 2282974); conditions: HepG2 Attagene TRANS-FACTORIAL M19 internal marker reporter
Procedure, shortened: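 Multiplexed TRANS format: HepG2 liver cells bearing transient GAL4-UAS reporter units, chemical treatment 24 h, reporter transcripts quantified by RT-PCR plus capillary electrophoresis. DMSO defines baseline.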

[9] = ATG_Hpa5_TRANS: Attagene TRANS-FACTORIAL HepG2 Assay for human GAL4-Hpa5 Hepatocyte Transcription Factor Basal Promoter (AID 2282975); conditions: HepG2 Attagene GAL4-Hpa5 transcription reporter;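 also: hits are increases in reporter mRNA over DMSO baseline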
Procedure, shortened: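 Basal-promoter GAL4 background control within the HepG2 trans-factorial panel of transiently transfected reporter units. Reporter mRNA is measured 24 h after dosing by RT-PCR and capillary electrophoresis, fitted for gain of signal versus DMSO.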

[10] = target: Glucocorticoid receptor (Homo sapiens) (UniProt P04150); experiment: ATG_GR_TRANS: Attagene TRANS-FACTORIAL HepG2 Assay for human Glucocorticoid Receptor (GR) (AID 2282978); conditions: HepG2 Attagene TRANS GR reporter, mRNA transcription;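 also: activators score as hits since higher reporter transcript over DMSO is fitted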
Procedure, shortened: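 Transiently transfected HepG2 cells express chimeric NR-GAL4 proteins acting on GAL4-UAS reporter units. Compounds are applied for 24 h. mRNA induction over DMSO is measured by capillary electrophoresis.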

[11] = target: Bile acid receptor (Homo sapiens) (UniProt Q96RI1); experiment: ATG_FXR_TRANS: Attagene TRANS-FACTORIAL HepG2 Assay for Farnesoid X Receptor (FXR) (AID 2282979); conditions: HepG2 Attagene TRANS FXR-GAL4 reporter transcription;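 also: hits raise reporter mRNA above DMSO so AC50 marks FXR activation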
Procedure, shortened: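 Transient transfection of HepG2 with multiplexed GAL4-UAS reporter units; exogenous FXR-GAL4 chimera. Dose 24 h → TriZol RNA → oligo(dT) RT → PCR, 6-FAM primer extension, HpaI cut → CE. Gain vs DMSO.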

[12] = target: Oxysterols receptor LXR-beta (Homo sapiens) (UniProt P55055); experiment: ATG_LXRb_TRANS: Attagene TRANS-FACTORIAL HepG2 Assay for human Liver X Receptor beta (LXRb) (AID 2282981); conditions: HepG2 Attagene TRANS GAL4-LXRb reporter, mRNA
Procedure, shortened: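 HepG2 cells transiently transfected with multiple reporter transcription units carrying chimeric NR-Gal4 proteins acting on GAL4-UAS reporters; compound exposure 24 h. Reporter mRNA quantified by RT-PCR, 6-FAM labelling, HpaI digestion and capillary electrophoresis; gain of signal versus DMSO.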

[13] = ATG_M_06_TRANS: Attagene TRANS-FACTORIAL HepG2 Assay for M06 Transcription Factor (Internal Marker) (AID 2282983); conditions: HepG2 Attagene TRANS M06 internal marker reporter;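 also: reporter transcript level by RT-PCR then capillary electrophoresis fluorescence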
Procedure, shortened: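 Transfect HepG2 with MRTUs → dose compounds 24 h → isolate RNA, oligo(dT) RT → PCR with reporter primers → 6-FAM primer extension → HpaI digest → CE fragment analysis. Positive direction vs DMSO.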

[14] = ATG_M_32_TRANS: Attagene TRANS-FACTORIAL HepG2 Assay for M32 Transcription Factor (Internal Marker) (AID 2282984); conditions: HepG2 Attagene TRANS M32 internal marker reporter
Procedure, shortened: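 HepG2 cells transiently transfected with multiple GAL4-UAS reporter transcription units, dosed for 24 hours; reporter mRNA quantified by RT-PCR, 6-FAM primer extension, HpaI digestion and capillary electrophoresis. Gain-of-signal fitted versus DMSO baseline; internal background-control marker.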

[15] = ATG_GAL4_TRANS: Attagene TRANS-FACTORIAL HepG2 Assay for GAL4 (Internal Marker) (AID 2282976); conditions: HepG2 Attagene TRANS GAL4 internal marker reporter
Procedure, shortened: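 First, HepG2 cells were transfected with reporter units under GAL4-UAS control. Next, they were treated with chemical for 24 h. Finally, RNA was reverse-transcribed, PCR-amplified, FAM-labelled and resolved by capillary electrophoresis, with induction scored against DMSO.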

[16] = target: Oxysterols receptor LXR-alpha (Homo sapiens) (UniProt Q13133); experiment: ATG_LXRa_TRANS: Attagene TRANS-FACTORIAL HepG2 Assay for human Liver X Receptor alpha (LXRa) (AID 2282980); conditions: HepG2 Attagene TRANS reporter, LXRa transactivation
Procedure, shortened: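 Transfect HepG2 with GAL4-UAS multiplex reporter constructs (TRANS format, chimeric receptor-GAL4); treat 24 h; extract RNA, reverse-transcribe, PCR-amplify, FAM-label, HpaI-digest; resolve fragments by capillary electrophoresis. Upward response vs DMSO.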

[17] = target: Steroid hormone receptor ERR1 (Homo sapiens) (UniProt P11474); experiment: ATG_ERRa_TRANS: Attagene TRANS-FACTORIAL HepG2 Assay for human Estrogen-Related Receptor alpha (ERRa) (AID 2282971); conditions: HepG2 Attagene TRANS reporter, ERRa transactivation
Procedure, shortened: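 Reporter transcript induction was quantified by RT-PCR and capillary electrophoresis of FAM-labelled, HpaI-cut products after 24 h treatment of HepG2 cells carrying transiently transfected GAL4-UAS reporter units and an exogenous ERRa-Gal4 fusion; activity scored as increase over DMSO.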

[18] = target: Androgen receptor (Homo sapiens) (UniProt P10275); experiment: ATG_AR_TRANS: Attagene TRANS-FACTORIAL HepG2 Assay for human Androgen Receptor (AR) (AID 2282973); conditions: HepG2 Attagene TRANS-FACTORIAL AR reporter transcription
Procedure, shortened: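 Steps: transfect HepG2 with multiple GAL4-UAS reporter transcription units (TRANS format, exogenous NR-Gal4 protein); dose 24 h; isolate RNA, reverse-transcribe, PCR-amplify, FAM-label, HpaI-digest; resolve by capillary electrophoresis. Positive direction vs DMSO.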

[19] = target: Estrogen-related receptor gamma (Homo sapiens) (UniProt P62508); experiment: ATG_ERRg_TRANS: Attagene TRANS-FACTORIAL HepG2 Assay for human Estrogen-Related Receptor gamma (ERRg) (AID 2282977); conditions: HepG2 Attagene TRANS reporter, ERRg transactivation;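 also: hits increase reporter signal over DMSO so potencies reflect activators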
Procedure, shortened: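 Transient HepG2 transfectants, 24 h compound exposure, GAL4-UAS reporter mRNA by RT-PCR/6-FAM labelling/capillary electrophoresis; positive direction vs DMSO.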

Measured: AC50

Sequence of Bile acid receptor (Homo sapiens) (Q96RI1 whole entry, looked up, the tested form may be a part): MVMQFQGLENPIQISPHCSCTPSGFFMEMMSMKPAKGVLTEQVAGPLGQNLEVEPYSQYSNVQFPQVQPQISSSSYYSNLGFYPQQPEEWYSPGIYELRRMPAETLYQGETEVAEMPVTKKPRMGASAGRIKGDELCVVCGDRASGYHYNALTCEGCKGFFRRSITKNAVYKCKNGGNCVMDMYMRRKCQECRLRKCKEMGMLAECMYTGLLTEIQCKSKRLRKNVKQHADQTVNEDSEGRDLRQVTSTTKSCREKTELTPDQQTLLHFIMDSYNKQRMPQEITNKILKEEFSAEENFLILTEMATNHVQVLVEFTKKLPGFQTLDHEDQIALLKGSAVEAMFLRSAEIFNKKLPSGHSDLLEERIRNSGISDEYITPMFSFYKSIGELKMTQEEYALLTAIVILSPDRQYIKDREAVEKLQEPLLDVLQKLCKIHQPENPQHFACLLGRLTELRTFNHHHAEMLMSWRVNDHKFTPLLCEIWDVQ
Sequence of Oxysterols receptor LXR-alpha (Homo sapiens) (Q13133 whole entry, looked up, the tested form may be a part): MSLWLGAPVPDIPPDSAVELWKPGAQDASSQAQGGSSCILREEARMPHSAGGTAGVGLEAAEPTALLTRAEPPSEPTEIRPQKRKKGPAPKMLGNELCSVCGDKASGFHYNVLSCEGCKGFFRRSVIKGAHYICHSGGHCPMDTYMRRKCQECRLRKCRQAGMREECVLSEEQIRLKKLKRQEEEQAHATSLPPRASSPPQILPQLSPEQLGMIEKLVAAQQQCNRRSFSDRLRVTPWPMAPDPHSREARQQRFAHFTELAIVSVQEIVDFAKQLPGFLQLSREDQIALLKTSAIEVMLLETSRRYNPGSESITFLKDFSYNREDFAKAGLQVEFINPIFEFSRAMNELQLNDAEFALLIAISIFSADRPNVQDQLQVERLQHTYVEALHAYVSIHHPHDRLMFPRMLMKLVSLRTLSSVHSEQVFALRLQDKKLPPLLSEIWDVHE
Sequence of X-box-binding protein 1 (Homo sapiens) (P17861 whole entry, looked up): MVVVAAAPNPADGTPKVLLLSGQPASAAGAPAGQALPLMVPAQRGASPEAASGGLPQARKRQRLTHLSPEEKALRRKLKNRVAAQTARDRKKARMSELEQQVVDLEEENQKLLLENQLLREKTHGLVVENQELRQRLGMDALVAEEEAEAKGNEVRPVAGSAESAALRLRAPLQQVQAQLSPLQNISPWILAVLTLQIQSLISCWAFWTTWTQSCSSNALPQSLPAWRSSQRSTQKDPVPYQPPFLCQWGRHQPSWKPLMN
Sequence of Estrogen-related receptor gamma (Homo sapiens) (P62508 whole entry, looked up, the tested form may be a part): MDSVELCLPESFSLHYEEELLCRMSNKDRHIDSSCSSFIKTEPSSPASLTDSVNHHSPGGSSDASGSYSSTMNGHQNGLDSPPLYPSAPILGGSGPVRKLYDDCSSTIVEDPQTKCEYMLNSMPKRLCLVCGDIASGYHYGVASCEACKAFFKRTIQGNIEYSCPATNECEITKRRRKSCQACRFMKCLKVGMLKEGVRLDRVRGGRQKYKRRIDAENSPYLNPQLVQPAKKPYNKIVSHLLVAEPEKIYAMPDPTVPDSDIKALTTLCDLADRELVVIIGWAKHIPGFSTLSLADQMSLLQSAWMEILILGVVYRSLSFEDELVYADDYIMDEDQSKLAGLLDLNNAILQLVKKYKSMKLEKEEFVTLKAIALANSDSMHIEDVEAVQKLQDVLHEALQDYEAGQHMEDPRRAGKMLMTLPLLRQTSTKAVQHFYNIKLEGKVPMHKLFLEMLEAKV
Sequence of Glucocorticoid receptor (Homo sapiens) (P04150 whole entry, looked up, the tested form may be a part): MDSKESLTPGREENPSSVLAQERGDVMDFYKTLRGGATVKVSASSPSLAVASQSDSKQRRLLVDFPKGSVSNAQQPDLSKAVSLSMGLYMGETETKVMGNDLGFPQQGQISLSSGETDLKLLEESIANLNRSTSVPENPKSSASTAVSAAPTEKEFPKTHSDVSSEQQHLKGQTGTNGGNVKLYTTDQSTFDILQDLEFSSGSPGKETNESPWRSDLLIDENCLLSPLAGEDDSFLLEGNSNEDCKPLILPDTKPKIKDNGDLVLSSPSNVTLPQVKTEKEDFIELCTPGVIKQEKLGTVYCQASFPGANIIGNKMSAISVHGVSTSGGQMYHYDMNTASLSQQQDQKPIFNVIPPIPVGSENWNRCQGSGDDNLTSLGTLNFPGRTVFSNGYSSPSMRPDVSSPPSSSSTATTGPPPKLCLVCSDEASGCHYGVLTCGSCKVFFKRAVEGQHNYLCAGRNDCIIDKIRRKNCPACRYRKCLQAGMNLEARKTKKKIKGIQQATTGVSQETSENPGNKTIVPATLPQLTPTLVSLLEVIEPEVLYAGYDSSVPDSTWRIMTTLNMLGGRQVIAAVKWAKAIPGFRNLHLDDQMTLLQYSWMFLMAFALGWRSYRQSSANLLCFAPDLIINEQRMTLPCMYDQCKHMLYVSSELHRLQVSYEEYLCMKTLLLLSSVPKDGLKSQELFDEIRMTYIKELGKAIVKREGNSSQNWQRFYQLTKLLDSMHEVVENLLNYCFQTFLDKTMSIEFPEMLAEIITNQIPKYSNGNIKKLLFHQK
Sequence of Nuclear receptor subfamily 1 group I member 3 (Homo sapiens) (Q14994 whole entry, looked up, the tested form may be a part): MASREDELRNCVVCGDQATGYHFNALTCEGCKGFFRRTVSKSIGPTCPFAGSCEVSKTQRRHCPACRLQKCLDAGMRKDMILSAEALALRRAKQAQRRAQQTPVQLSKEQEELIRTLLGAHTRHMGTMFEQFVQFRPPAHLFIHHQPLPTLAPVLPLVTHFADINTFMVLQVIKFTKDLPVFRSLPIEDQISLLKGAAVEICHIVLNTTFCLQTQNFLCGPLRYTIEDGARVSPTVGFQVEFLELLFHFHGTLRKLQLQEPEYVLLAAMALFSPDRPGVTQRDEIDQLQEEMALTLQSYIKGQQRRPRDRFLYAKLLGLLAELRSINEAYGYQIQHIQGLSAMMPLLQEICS
Sequence of Estrogen receptor (Homo sapiens) (P03372 whole entry, looked up, the tested form may be a part): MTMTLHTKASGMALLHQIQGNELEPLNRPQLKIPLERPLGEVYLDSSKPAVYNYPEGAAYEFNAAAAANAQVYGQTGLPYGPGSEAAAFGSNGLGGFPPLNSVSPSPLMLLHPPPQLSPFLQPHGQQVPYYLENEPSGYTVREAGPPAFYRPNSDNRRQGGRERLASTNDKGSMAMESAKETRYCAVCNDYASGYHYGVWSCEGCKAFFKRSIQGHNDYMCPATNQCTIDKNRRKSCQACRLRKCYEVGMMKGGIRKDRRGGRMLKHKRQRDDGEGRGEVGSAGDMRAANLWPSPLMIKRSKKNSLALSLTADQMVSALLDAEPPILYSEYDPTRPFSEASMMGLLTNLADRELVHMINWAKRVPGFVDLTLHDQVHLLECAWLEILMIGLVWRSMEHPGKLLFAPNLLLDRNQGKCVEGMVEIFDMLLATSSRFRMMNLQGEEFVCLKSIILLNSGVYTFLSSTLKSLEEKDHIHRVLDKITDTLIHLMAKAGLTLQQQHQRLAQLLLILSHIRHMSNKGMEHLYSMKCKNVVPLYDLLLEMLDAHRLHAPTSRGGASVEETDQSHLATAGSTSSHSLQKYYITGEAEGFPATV
Sequence of Steroid hormone receptor ERR1 (Homo sapiens) (P11474 whole entry, looked up, the tested form may be a part): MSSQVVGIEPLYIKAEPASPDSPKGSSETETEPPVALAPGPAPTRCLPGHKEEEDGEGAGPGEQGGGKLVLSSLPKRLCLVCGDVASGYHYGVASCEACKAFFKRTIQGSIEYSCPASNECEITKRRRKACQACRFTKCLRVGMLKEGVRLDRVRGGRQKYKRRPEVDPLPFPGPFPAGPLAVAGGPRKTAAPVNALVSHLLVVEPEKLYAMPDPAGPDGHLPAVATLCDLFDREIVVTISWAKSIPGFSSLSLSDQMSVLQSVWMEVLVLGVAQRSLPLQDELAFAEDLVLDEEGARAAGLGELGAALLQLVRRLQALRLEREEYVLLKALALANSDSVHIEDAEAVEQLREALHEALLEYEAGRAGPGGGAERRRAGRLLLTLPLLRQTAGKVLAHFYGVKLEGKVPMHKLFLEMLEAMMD
Sequence of Androgen receptor (Homo sapiens) (P10275 whole entry, looked up, the tested form may be a part): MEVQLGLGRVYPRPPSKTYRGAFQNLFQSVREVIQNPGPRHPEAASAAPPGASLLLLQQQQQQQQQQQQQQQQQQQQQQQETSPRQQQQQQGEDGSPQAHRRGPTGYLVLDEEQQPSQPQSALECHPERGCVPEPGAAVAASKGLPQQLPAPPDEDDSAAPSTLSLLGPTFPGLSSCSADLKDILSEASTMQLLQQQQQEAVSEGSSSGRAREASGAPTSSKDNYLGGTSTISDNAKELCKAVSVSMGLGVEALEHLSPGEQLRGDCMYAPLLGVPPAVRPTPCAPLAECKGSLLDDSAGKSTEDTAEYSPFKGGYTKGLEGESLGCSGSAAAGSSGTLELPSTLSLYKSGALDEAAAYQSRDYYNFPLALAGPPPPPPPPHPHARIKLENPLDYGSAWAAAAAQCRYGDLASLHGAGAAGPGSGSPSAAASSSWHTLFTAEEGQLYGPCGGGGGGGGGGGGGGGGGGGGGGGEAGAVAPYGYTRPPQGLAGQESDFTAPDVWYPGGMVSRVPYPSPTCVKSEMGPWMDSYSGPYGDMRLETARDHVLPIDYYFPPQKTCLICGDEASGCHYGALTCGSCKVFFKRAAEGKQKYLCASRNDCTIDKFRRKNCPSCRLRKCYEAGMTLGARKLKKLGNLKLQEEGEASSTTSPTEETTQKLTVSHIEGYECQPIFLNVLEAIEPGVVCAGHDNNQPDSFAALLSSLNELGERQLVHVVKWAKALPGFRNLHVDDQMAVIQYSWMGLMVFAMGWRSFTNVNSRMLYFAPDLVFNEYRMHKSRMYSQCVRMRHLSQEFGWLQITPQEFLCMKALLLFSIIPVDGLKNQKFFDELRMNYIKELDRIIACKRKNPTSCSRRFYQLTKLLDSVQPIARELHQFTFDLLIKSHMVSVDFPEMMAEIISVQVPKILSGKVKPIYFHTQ

CCCCC(CC)COC(=O)c1ccccc1C(=O)OCC(CC)CCCC (centres undefined)
not listed: [15] | [16] | [17] | [18] | [19]
inactive: all other assays above

CCOP(=S)(OCC)SCn1c(=O)oc2cc(Cl)ccc21
active: [4] 13.8 µM | [6] 29.9 µM
not listed: [12] | [17] | [18] | [19]
inactive: all other assays above

N#Cc1nn(-c2c(Cl)cc(C(F)(F)F)cc2Cl)c(N)c1S(=O)C(F)(F)F (centres undefined)
active: [4] 15.4 µM | [7] 15.3 µM | [16] 18.5 µM
inactive: [1] | [2] | [3] | [4] | [5] | [17] | [7] | [18] | [8] | [15] | [19] | [11] | [16] | [13] | [14]

COC(=O)C(C)Oc1ccc(Oc2ccc(Cl)cc2Cl)cc1 (centres undefined)
not listed: [6] | [12] | [15] | [18]
inactive: all other assays above

C=CCC1=C(C)C(OC(=O)C2C(C=C(C)C)C2(C)C)CC1=O (centres undefined)
inactive: [1] | [2] | [3] | [4] | [5] | [17] | [7] | [8] | [15] | [19] | [10] | [11] | [16] | [13] | [14]
active: [1] 48.8 µM [middle of 5 runs] | [2] 105 µM | [3] 178 µM | [7] 53.5 µM [middle of 5 runs] | [11] 35.7 µM and 35 µM and 27.2 µM

COC(=O)C=C(C)OP(=O)(OC)OC
not listed: [6] | [9] | [12] | [13] | [15] | [16] | [18]
inactive: all other assays above

CC(C)Oc1cc(-n2nc(C(C)(C)C)oc2=O)c(Cl)cc1Cl
active: [4] 0.667 µM
not listed: [12] | [16] | [17] | [19]
inactive: all other assays above
